The values below come from ChEMBL document CHEMBL1961873, “Compounds: GSK PKIS; Assays: Nanosyn kinase panel” (2012).

Experiment [1] has as its target 5'-AMP-activated protein kinase catalytic subunit alpha-2 (Homo sapiens) (UniProt P54646). Particulars: at 1 µM.
Experiment [2] has as its target T1, NUAK family SNF1-like kinase 1 (Homo sapiens) (UniProt O60285).
T1 sequence (whole entry): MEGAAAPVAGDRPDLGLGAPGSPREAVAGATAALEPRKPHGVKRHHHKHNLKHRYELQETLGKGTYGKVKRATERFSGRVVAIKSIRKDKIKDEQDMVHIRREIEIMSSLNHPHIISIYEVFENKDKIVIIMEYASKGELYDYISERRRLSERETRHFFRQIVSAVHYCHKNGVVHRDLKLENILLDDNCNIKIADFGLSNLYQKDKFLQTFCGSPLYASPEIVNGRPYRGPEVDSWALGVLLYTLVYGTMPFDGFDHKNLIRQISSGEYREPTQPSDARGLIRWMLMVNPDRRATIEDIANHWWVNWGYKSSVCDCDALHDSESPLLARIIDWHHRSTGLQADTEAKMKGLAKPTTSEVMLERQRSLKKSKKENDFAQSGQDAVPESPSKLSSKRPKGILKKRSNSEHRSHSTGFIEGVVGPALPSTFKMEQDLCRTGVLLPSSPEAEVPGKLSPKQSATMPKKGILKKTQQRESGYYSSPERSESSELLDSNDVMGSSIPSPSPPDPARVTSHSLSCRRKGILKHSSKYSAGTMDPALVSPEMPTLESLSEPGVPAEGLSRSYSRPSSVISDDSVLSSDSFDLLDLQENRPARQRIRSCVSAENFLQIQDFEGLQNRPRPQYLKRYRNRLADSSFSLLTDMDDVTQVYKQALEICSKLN
The note with it: at 0.1 µM.

For experiment [3], the target named is T1, NUAK family SNF1-like kinase 1 (Homo sapiens). Particulars: at 1 µM.
The target in experiment [4] is T2, Serine/threonine-protein kinase BRSK1 (Homo sapiens) (UniProt Q8TDC3).
T2 sequence (whole entry): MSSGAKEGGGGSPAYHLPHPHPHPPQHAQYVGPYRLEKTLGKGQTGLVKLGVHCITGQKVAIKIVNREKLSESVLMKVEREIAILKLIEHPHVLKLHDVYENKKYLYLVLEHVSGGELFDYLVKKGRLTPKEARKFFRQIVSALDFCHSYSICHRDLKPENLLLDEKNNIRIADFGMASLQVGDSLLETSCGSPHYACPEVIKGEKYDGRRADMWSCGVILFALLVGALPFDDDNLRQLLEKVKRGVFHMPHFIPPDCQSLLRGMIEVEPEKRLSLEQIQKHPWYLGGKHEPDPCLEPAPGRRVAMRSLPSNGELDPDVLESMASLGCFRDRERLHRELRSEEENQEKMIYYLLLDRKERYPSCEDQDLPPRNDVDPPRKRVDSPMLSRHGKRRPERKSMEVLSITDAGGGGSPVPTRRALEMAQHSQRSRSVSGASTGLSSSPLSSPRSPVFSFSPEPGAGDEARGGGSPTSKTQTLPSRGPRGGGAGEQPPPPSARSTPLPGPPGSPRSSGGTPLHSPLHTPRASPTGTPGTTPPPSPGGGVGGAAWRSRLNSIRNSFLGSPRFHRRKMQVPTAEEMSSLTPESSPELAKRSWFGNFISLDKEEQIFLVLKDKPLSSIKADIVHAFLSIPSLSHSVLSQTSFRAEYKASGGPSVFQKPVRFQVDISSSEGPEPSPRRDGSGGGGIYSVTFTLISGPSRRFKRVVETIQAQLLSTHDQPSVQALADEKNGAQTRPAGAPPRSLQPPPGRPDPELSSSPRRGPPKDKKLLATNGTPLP
The note with it: at 0.1 µM.

Experiment [5] has as its target T2, Serine/threonine-protein kinase BRSK1 (Homo sapiens). The note with it: at 1 µM.
In experiment [6] the target is T3, Serine/threonine-protein kinase BRSK2 (Homo sapiens) (UniProt Q8IWQ3).
T3 sequence (whole entry): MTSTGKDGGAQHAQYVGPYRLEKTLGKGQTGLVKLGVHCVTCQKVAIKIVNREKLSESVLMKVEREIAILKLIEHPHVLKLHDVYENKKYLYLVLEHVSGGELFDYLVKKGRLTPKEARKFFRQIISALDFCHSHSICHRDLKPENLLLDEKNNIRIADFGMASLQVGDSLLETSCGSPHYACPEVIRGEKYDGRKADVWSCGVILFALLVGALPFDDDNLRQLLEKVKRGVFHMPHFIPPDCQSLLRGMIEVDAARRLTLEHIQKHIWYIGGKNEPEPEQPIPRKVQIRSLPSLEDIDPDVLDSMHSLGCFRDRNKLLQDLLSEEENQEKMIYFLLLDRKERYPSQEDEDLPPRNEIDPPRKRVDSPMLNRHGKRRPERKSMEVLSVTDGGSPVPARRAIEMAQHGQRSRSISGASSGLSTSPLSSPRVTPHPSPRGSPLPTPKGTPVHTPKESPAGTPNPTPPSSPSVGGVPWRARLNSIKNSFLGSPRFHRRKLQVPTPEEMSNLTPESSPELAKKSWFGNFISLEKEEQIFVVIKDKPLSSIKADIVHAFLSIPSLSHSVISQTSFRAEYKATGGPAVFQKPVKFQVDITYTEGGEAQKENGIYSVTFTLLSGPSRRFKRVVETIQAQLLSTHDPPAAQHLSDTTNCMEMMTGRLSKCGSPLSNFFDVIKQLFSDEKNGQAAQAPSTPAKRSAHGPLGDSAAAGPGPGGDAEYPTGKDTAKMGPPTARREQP
Particulars: at 0.1 µM.

Experiment [7] has as its target T3, Serine/threonine-protein kinase BRSK2 (Homo sapiens). The note with it: at 1 µM.
In experiment [8] the target is Calcium/calmodulin-dependent protein kinase type 1D (Homo sapiens) (UniProt Q8IU85). The note with it: at 0.1 µM.
Sequence of Calcium/calmodulin-dependent protein kinase type 1D (Homo sapiens) (Q8IU85 whole entry, looked up): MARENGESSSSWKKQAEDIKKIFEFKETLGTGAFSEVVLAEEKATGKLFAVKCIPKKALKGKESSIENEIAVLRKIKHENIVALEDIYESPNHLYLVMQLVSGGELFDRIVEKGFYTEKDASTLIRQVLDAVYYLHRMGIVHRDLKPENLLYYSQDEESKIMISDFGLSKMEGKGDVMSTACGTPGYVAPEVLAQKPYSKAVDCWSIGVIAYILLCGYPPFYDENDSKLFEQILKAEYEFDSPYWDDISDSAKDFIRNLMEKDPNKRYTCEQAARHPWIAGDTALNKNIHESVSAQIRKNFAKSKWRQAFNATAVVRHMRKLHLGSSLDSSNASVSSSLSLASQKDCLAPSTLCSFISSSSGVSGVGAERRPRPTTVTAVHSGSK
Experiment [9] shares this target. Particulars: at 1 µM.
Experiment [10] has as its target Calcium/calmodulin-dependent protein kinase type II subunit alpha (Homo sapiens) (UniProt Q9UQM7). Particulars: at 0.1 µM.
Experiment [11] has the same target. The note with it: at 1 µM.
The target of experiment [12] is Calcium/calmodulin-dependent protein kinase type II subunit delta (Homo sapiens) (UniProt Q13557). Particulars: at 0.1 µM.
Sequence of Calcium/calmodulin-dependent protein kinase type II subunit delta (Homo sapiens) (Q13557 whole entry): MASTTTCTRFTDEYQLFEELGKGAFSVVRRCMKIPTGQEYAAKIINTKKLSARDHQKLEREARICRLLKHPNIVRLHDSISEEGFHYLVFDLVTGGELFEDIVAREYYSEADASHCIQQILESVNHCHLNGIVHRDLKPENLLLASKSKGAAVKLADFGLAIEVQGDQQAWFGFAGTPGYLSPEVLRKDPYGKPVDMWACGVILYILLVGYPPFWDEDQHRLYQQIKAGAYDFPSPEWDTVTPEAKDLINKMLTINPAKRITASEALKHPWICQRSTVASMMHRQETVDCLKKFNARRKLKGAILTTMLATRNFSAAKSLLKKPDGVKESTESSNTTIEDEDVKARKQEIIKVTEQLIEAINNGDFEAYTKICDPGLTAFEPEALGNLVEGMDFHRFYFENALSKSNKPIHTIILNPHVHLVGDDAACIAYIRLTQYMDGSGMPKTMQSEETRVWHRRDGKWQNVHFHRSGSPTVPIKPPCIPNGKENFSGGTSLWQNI
For experiment [13] the target is unchanged. Particulars: at 1 µM.
The target of experiment [14] is T4, Calcium/calmodulin-dependent protein kinase type IV (Homo sapiens) (UniProt Q16566).
T4 sequence (whole entry): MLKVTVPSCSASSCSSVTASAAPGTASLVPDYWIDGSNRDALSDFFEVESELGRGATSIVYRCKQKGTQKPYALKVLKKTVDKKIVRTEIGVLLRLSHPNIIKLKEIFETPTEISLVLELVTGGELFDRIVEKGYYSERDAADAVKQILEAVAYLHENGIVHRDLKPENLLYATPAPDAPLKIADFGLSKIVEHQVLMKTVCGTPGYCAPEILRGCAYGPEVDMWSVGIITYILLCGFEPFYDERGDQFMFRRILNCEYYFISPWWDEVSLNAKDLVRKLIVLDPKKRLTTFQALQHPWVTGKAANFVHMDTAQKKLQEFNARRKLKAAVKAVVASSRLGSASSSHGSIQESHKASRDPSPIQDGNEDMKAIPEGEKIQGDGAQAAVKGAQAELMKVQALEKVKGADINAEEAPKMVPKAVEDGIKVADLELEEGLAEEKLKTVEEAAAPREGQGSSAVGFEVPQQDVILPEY
Particulars: at 0.1 µM.

The target in experiment [15] is T4, Calcium/calmodulin-dependent protein kinase type IV (Homo sapiens). The note with it: at 1 µM.
The target in experiment [16] is T5, Serine/threonine-protein kinase Chk1 (Homo sapiens) (UniProt O14757).
T5 sequence (whole entry): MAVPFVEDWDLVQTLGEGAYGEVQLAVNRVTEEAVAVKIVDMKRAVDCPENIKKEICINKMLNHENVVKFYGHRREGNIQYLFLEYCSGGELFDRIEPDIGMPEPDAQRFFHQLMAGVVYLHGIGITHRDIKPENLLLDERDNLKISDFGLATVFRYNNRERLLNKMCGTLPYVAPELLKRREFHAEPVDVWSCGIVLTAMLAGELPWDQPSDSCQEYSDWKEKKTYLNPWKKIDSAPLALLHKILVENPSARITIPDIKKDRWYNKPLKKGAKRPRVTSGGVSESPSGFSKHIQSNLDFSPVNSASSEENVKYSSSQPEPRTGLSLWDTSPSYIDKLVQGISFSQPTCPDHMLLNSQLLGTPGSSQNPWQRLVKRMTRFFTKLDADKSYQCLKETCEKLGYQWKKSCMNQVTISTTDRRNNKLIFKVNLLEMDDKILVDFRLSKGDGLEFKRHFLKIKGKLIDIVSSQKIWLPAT
The note with it: at 0.1 µM.

The target of experiment [17] is T5, Serine/threonine-protein kinase Chk1 (Homo sapiens). Particulars: at 1 µM.
Experiment [18] concerns the target Serine/threonine-protein kinase Chk2 (Homo sapiens) (UniProt O96017). Particulars: at 0.1 µM.
The target is the same in experiment [19]. Particulars: at 1 µM.
The target in experiment [20] is Death-associated protein kinase 1 (Homo sapiens) (UniProt P53355). The note with it: at 0.1 µM.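 Note: reported figure is the mean inhibition of DAPK1.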
Sequence of Death-associated protein kinase 1 (Homo sapiens) (P53355 whole entry, looked up): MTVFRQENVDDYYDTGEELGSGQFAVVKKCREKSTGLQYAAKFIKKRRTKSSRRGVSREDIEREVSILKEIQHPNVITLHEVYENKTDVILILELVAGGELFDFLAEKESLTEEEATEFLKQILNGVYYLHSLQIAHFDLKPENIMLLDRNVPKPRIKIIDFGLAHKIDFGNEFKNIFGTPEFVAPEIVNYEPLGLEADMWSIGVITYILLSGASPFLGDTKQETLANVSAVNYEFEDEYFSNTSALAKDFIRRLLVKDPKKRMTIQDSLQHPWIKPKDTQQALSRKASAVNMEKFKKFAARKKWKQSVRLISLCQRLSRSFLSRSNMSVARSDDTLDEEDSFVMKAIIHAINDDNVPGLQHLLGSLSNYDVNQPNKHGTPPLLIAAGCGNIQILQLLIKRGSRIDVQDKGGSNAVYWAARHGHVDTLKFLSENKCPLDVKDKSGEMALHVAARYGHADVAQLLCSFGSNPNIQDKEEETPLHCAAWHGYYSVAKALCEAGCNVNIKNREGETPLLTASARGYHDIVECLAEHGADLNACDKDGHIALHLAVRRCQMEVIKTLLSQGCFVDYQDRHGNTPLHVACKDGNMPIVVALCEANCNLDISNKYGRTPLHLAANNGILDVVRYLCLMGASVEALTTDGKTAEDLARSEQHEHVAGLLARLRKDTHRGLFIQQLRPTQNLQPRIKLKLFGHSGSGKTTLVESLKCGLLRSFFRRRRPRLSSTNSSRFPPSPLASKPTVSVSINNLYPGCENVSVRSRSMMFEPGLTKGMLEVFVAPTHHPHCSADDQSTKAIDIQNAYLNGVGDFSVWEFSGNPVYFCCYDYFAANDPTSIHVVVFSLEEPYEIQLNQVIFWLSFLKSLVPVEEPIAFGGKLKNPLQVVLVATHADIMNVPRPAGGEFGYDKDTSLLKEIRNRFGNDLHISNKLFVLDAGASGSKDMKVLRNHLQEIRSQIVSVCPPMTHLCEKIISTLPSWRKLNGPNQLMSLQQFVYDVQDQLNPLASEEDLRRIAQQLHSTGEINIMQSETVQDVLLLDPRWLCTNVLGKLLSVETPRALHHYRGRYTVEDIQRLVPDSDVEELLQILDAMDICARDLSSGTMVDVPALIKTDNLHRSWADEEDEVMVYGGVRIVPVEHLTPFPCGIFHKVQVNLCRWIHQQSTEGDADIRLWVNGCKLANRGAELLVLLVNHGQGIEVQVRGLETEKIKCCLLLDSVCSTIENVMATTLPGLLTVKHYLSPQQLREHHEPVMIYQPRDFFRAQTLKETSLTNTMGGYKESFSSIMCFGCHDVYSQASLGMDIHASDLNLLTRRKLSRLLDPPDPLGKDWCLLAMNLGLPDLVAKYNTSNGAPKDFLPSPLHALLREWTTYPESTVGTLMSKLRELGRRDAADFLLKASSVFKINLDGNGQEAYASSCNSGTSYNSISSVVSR

Sequence of Calcium/calmodulin-dependent protein kinase type II subunit alpha (Homo sapiens) (Q9UQM7 whole entry): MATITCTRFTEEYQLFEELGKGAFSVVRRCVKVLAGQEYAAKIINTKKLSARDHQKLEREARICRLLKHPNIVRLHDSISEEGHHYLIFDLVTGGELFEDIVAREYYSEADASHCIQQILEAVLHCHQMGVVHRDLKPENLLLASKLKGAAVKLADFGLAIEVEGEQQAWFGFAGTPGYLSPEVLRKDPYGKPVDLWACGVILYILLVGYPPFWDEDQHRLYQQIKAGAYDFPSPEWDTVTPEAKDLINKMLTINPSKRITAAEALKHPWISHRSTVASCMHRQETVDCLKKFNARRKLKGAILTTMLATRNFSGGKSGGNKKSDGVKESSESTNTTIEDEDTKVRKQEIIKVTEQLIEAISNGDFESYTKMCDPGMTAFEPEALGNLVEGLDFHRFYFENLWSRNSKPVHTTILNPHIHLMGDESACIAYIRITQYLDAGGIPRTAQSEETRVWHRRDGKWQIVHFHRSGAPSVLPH
Sequence of Serine/threonine-protein kinase Chk2 (Homo sapiens) (O96017 whole entry): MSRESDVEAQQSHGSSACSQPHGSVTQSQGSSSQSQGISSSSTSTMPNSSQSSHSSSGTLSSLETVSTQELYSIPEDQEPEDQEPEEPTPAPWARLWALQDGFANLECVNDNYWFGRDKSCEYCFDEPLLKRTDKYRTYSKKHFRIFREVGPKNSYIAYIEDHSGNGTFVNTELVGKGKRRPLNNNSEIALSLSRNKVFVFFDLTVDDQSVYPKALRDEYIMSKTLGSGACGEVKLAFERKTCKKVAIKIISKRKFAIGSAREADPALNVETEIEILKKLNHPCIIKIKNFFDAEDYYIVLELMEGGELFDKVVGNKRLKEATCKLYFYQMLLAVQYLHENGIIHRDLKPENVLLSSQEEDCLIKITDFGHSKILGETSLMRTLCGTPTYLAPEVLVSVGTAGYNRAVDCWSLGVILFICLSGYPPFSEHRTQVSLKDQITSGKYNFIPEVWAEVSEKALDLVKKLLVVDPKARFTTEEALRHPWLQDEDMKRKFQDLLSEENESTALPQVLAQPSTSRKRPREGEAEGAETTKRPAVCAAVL
Sequence of 5'-AMP-activated protein kinase catalytic subunit alpha-2 (Homo sapiens) (P54646 whole entry, looked up): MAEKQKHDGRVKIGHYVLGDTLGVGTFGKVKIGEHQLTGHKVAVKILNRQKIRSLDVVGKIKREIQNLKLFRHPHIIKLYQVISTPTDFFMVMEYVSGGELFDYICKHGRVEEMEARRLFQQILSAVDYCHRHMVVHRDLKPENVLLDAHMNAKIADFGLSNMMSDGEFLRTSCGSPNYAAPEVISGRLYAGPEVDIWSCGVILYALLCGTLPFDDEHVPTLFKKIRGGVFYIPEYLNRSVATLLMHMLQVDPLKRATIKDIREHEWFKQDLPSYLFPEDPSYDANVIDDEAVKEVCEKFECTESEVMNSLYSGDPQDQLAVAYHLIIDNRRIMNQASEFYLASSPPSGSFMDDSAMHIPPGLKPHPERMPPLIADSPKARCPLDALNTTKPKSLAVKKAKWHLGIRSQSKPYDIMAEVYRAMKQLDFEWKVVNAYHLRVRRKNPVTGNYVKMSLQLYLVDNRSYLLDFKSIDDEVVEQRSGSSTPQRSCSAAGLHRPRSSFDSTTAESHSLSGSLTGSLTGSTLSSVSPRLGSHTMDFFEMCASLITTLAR

With `CN1CCC(n2cnc(-c3ccc(F)cc3)c2-c2ccnc(N)n2)CC1`, the inhibition is 3.56% in experiment [1]; -0.55% in experiment [2]; 5.58% in experiment [3]; 1.29% in experiment [4]; 1.45% in experiment [5]; 1.08% in [6]. Besides, the inhibition in experiment [7] is 7.04%; in experiment [8], 0.79%; in [9], 1.05%; in experiment [10] it was 2.13%; in experiment [11], 2.5%; in experiment [12], -0.04%. The inhibition is 4.76% in experiment [13]; -0.06% in experiment [14]; 0.61% in experiment [15]; 0.82% in experiment [16]; -1.42% in [17]; 1.28% in [18]. Also, the inhibition in experiment [19] was 9.16%; in [20], 2.13%.

As to `O=C(O[C@H]1CN[C@H](C#Cc2cc3ncnc(Nc4ccc(Cc5ccccc5)cc4)c3s2)C1)N1CCOCC1`, the inhibition in experiment [1] was 1.84%; in experiment [2], -3.65%; in [3] it was -2.64%; in experiment [4], 0.3%; in experiment [5], 2.86%; in [6], 1.6%. Moreover, the inhibition was 2.92% in [7]; -0.64% in experiment [8]; -0.69% in experiment [9]; 0.64% in experiment [10]; -1.9% in experiment [11]; 1.04% in [12]. For the same molecule, the inhibition is -0.85% in experiment [13]; -0.04% in [14]; -2.21% in experiment [15]; 1.79% in experiment [16]; 0.1% in [17]; 0.28% in experiment [18]. Further, the inhibition came out at 0.95% in experiment [19] and 4.84% in experiment [20].

Turning to `Fc1ccc(-c2nn3ccccc3c2-c2ccncc2)cc1`, the inhibition in experiment [1] was 2.49%; in [2], -0.02%; in [3] it was 1.09%; in experiment [4], 0.59%; in experiment [5], 1.1%; in [6], 1.69%. Besides, the inhibition in [7] amounted to 0.78%; in [8], 0.87%; in experiment [9], 1.9%; in experiment [10], 3.85%; in experiment [11], 0.25%; in [12], 0.43%. The inhibition is 2.99% in experiment [13]; 1.16% in experiment [14]; 1.98% in experiment [15]; 0.22% in experiment [16]; -0.04% in experiment [17]; -0.38% in experiment [18]. Moreover, the inhibition in [19] came to 0.19%; in experiment [20], 0.72%.

As for `Cc1ccc(O)cc1Nc1ccnc2cc(-c3ccccn3)ccc12`, the inhibition in [1] is 6.05%; in [2], 4.17%; in experiment [3], 7.44%; in [4] it was 3.63%; in [5], 5.99%; in experiment [6], 3.25%. The inhibition in experiment [7] was determined as 3.89%; in experiment [8] it was 1.22%; in experiment [9] it was 1.32%; in [10], 6.72%; in experiment [11] it was 5.11%; in experiment [12], 4.51%. Moreover, the inhibition in [13] is 6.51%; in [14], -0.2%; in [15], 0.26%; in [16], 4.18%; in experiment [17], 4.5%; in [18] it was 3.95%. The inhibition in experiment [19] stood at 5.81%; in experiment [20], 3.99%.

As a reminder, the inhibition is the drop in the measured response relative to a control, in per cent.
